Where “and” joins values, the source holds several entries; their conditions need not be identical. Equal entries are not always repeated. This is part of a sample that, as a whole, favours compounds with a hit. Of some 83,000 tested, about 20% had one in any assay.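 Assay: single dose, 48 h. Readout: percent growth (0 = no net growth; negative = cell death). Active: <10.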 A number with no mark means an inactive call. Calls of active or inactive are those of the source.

The test system of one assay is RXF 393 renal. Kind of assay: NCI-60 one-dose screen, 48 h (100 = growth as untreated, 0 = no growth, -100 = all killed). As to conditions: 10 µM unless noted.
For the compound `C[n+]1c(/C=C/c2ccc([N+](=O)[O-])cc2)ccc2ccccc21`, the growth is 92.9%.

With `c1ccc2c(c1)Nc1cc3ccccc3cc1N2`, the growth was 63.3%.

Consider `CCOC(=O)/C(=C\c1ccc(-c2ccccc2)cc1)C(C)=O`, for which the growth was 95.6%.

Turning to `NC(N)=N/N=C/c1ccc([N+](=O)[O-])o1`, the growth is 95.7%.

`CCCCCCCCCCCCCCCC[N+](C)(CCO)Cc1cnc[nH]1` (centres undefined): the growth was -44.7% (active).

With `COC(=O)c1nc(=S)[nH]c(C(=O)OC)c1C(=O)c1ccc2ccccc2c1`, the growth was 99.6%.

Take `CCC(=O)Sc1ccccc1C(=O)Nc1ccc(Cl)cc1`: the growth is 88.2%.

`Cc1ccnc(NC(c2ccccc2)c2ccc3cccnc3c2O)c1` (centres undefined): the growth was 66.9%.

Take `CC1SC(=S)N(c2ccc(Cl)cc2)C1=O` (centres undefined): the growth was 116%.

For the compound `CCN1/C(=C\c2cc[n+](CC)c3ccccc23)C=Cc2ccccc21`, the growth is 16.4%.

Regarding `Cc1ccc(C(=Nc2ccccc2)N=P(c2ccccc2)(c2ccccc2)c2ccccc2)cc1`, the growth is -23.3% (active).

On to `CC(C)(C)c1ccc(O)c(C2CCCCC2)c1`, for which the growth is 90.9%.

Turning to `Cc1ccc(NS(=O)(=O)c2ccc(C)cc2)cc1`, the growth was 103% and 96.1%.

Take `O=C(O)C1C2CC3C(OC(=O)C31)C2Br` (centres undefined): the growth was 98.2% and 93.5%.

With `C=CCOc1ccc(N=NC(C#N)C#N)cc1`, the growth was 51.1%.

Take `CN(C)c1ccc(C(=C2C=CC(=[N+](C)C)C=C2)c2ccc(N(C)C)cc2)cc1` (tested in a mixture with another compound): the growth is -70.1% (active).

For `O=C(/C=C\c1cc(Br)ccc1O)/C=C/c1cc(Br)ccc1O`, the growth was -49.4% (active).

`CC(C)c1ccc2nc3ccc(C(=O)NCCN4CCN(c5ccccc5)CC4)cn3c(=O)c2c1`: the growth is 3.14% (active).

Regarding `O=C(/C=C/C=C/c1ccccc1)c1ccco1`, the growth is 46%.

Regarding `CC1(C)CC([P+](c2ccccc2)(c2ccccc2)c2ccccc2)=NN1`, the growth is 59.6%.

As to `COC(=O)[C@@]12OC[C@]34[C@H]([C@@H](O)[C@@H]1O)[C@@]1(C)[C@H](O)C(=O)C=C(C)[C@@H]1C[C@H]3OC(=O)C(OC(C)=O)[C@@H]24` (some centres undefined), the growth was -63.6% (active).

Turning to `Cc1c2ccccc2c(C)c2c1ccc1ccccc12`, the growth was 96.3%.

With `S=C(N/N=C/c1ccccn1)Nc1ccccn1`, the growth is 2.43% (active).

As to `CN(C)C(=O)SC1=C(c2c(Cl)cccc2Cl)C(=O)c2ccccc21`, the growth was -27.5% (active).

As to `CCC(CC)COC(=O)c1ccc(O)c(O)c1`, the growth was 65.7%.

As for `CC1=CC(O)C2CC1C2(C)C` (centres undefined), the growth is 115% and 104%.

For `COc1cc(/C=C(/C)C[N+](=O)[O-])ccc1O`, the growth is 91.2%.

In the case of `NC1=CC(=O)c2ccccc2C1=O`, the growth was 100%.

As to `CCN(CC)CCOc1ccc(-c2nc3cc(Cl)ccc3s2)cc1`, the growth is 29.8%.

Take `CCOc1ccc(-c2nc3ccc(-c4nc5ccc(N6CCN(C)CC6)cc5[nH]4)cc3[nH]2)cc1`: the growth was -86.2% (active).

Take `CNC(=O)N/N=C/c1ccc([N+](=O)[O-])o1`: the growth is 115%.

With `N#CSCc1ccc(CSC#N)c(Cl)c1`, the growth was 72.2%.

The next assay relates to SF-268 CNS. The description is as above. The note with it: 10 µM unless noted.
As to `C[n+]1c(/C=C/c2ccc([N+](=O)[O-])cc2)ccc2ccccc21`, the growth was 102%.

Turning to `c1ccc2c(c1)Nc1cc3ccccc3cc1N2`, the growth was 66.2%.

With `CCOC(=O)/C(=C\c1ccc(-c2ccccc2)cc1)C(C)=O`, the growth was 91%.

With `NC(N)=N/N=C/c1ccc([N+](=O)[O-])o1`, the growth was 90.3%.

In the case of `CCCCCCCCCCCCCCCC[N+](C)(CCO)Cc1cnc[nH]1` (centres undefined), the growth was -66.1% (active).

Regarding `COC(=O)c1nc(=S)[nH]c(C(=O)OC)c1C(=O)c1ccc2ccccc2c1`, the growth is 102%.

`CCC(=O)Sc1ccccc1C(=O)Nc1ccc(Cl)cc1`: the growth is 56.4%.

For `Cc1ccnc(NC(c2ccccc2)c2ccc3cccnc3c2O)c1` (centres undefined), the growth was 34.7%.

Regarding `CC1SC(=S)N(c2ccc(Cl)cc2)C1=O` (centres undefined), the growth was 109% and 84.1%.

`CCN1/C(=C\c2cc[n+](CC)c3ccccc23)C=Cc2ccccc21`: the growth was 26.3%.

Consider `Cc1ccc(C(=Nc2ccccc2)N=P(c2ccccc2)(c2ccccc2)c2ccccc2)cc1`, for which the growth is -0.449% (active).

Consider `CC(C)(C)c1ccc(O)c(C2CCCCC2)c1`, for which the growth was 99.4%.

As for `Cc1ccc(NS(=O)(=O)c2ccc(C)cc2)cc1`, the growth is 97.8% and 93.1%.

On to `O=C(O)C1C2CC3C(OC(=O)C31)C2Br` (centres undefined), for which the growth is 109% and 106%.

On to `C=CCOc1ccc(N=NC(C#N)C#N)cc1`, for which the growth is 102%.

`CN(C)c1ccc(C(=C2C=CC(=[N+](C)C)C=C2)c2ccc(N(C)C)cc2)cc1` (tested in a mixture with another compound): the growth was -92.2% (active).

Take `O=C(/C=C\c1cc(Br)ccc1O)/C=C/c1cc(Br)ccc1O`: the growth is -17.9% (active).

`CC(C)c1ccc2nc3ccc(C(=O)NCCN4CCN(c5ccccc5)CC4)cn3c(=O)c2c1`: the growth is 72.9%.

With `O=C(/C=C/C=C/c1ccccc1)c1ccco1`, the growth is 91.5%.

For the compound `CC1(C)CC([P+](c2ccccc2)(c2ccccc2)c2ccccc2)=NN1`, the growth is 41.1%.

For the compound `COC(=O)[C@@]12OC[C@]34[C@H]([C@@H](O)[C@@H]1O)[C@@]1(C)[C@H](O)C(=O)C=C(C)[C@@H]1C[C@H]3OC(=O)C(OC(C)=O)[C@@H]24` (some centres undefined), the growth is -31.2% (active).

Regarding `Cc1c2ccccc2c(C)c2c1ccc1ccccc12`, the growth was 98.5%.

In the case of `S=C(N/N=C/c1ccccn1)Nc1ccccn1`, the growth is 32%.

In the case of `CN(C)C(=O)SC1=C(c2c(Cl)cccc2Cl)C(=O)c2ccccc21`, the growth is 13.3%.

For the compound `CCC(CC)COC(=O)c1ccc(O)c(O)c1`, the growth is 57.8%.

`CC1=CC(O)C2CC1C2(C)C` (centres undefined): the growth is 104% and 113%.

In the case of `COc1cc(/C=C(/C)C[N+](=O)[O-])ccc1O`, the growth was 101%.

On to `NC1=CC(=O)c2ccccc2C1=O`, for which the growth is 95.6%.

With `CCN(CC)CCOc1ccc(-c2nc3cc(Cl)ccc3s2)cc1`, the growth is 16.5%.

With `CCOc1ccc(-c2nc3ccc(-c4nc5ccc(N6CCN(C)CC6)cc5[nH]4)cc3[nH]2)cc1`, the growth is -83.9% (active).

Turning to `CNC(=O)N/N=C/c1ccc([N+](=O)[O-])o1`, the growth was 94.2%.

Consider `N#CSCc1ccc(CSC#N)c(Cl)c1`, for which the growth was 65.8%.

The record behind these values is PubChem BioAssay (NCI).
